Records with an inconclusive call do not appear. Unmarked numbers belong to inactive results. Active and inactive are the calls of the source. Calls follow the shape of the dose curve; as a rule, active = well fitted cell-killing curve with a large enough effect; inconclusive = small, poorly fitted or top-dose-only effect, or effect the other way; inactive = no such curve, though single readings can be large or run the other way.
Potency is read from the fitted curve at half-maximal effect.

The nature of this assay: Quantitative High-Throughput drug screen in 47 multiple myeloma cell lines against the NCATS MIPE library collection: KMM1_JCRB cell viability assay (AID 1918960). Also: nearly all actives have a fitted effect of over 30% in size. As to conditions: KMM1 myeloma viability, CellTiter-Glo ATP luminescence, 48 h; series mostly up to 45.8 µM; viability (% of DMSO): at the top concentration. The text has this:
PI: Beverly A. Mock Ph.D.
Laboratory of Cancer Biology and Genetics,
Center for Cancer Research, National Cancer Institute,
National Institute of Health, Bethesda, Maryland
Drug resistance and disease progression are common in multiple myeloma (MM) patients, underscoring the need for new therapeutic combinations. […] We hypothesized that effective combinations would reduce MYC expression and enhance p16 activity. […] These preclinical data identify potentially useful drug combinations for evaluation in drug-resistant MM and reveal potential mechanisms of combined drug sensitivity.
Described herein is the primary MIPE qHTS used to cherrypick compounds. Validated compounds were then further tested for potential synergistic activiy.
[1] Peat TJ, Gaikwad SM, Dubois W, Gyabaah-Kessie N, Zhang S, Gorjifard S, Phyo Z, Andres M, Hughitt VK, Simpson RM, Miller MA, Girvin AT, Taylor A, Williams D, D'Antonio N, Zhang Y, Rajagopalan A, Flietner E, Wilson K, Zhang X, Shinn P, Klumpp-Thomas C, McKnight C, Itkin Z, Chen L, Kazandijian D, Zhang J, Michalowski AM, Simmons JK, Keats J, Thomas CJ, Mock BA. Drug combinations identified by high-throughput screening promote cell cycle transition and upregulate Smad pathways in myeloma. Cancer Lett. 2023 Aug 1;568:216284. doi: 10.1016/j.canlet.2023.216284. Epub 2023 Jun 24. PMID: 37356470; PMCID: PMC10408729.
SEQUENCE No. (e.g., 1, 2, 3, etc.); […] (e.g., Cells, Incubation, Reagent, etc.); VALUE and DESCRIPTION.
1; Cells; 5 uL; white, solid bottom 1536-well Greiner assay plate.
2; Compounds; 23 nL; Kalypsis pin tool (Wako USA) equipped with a 1536-well pin head to transfer to the assay plates.
3; Incubation; 48 hours; 37C incubation.
4; Reagent;5uL; CellTiter Glo (Promega).
5; Detector; 425V; Luminescence; Viewlux PerkinElmer.
NOTES (numbers refer to Sequence numbers above)
1. The cell-based screening methods employed in this study were like those previously published. Briefly, the corresponding myeloma cell lines were screened in 1,536-well plates with 500 cells, 5-uL per well for inhibition of cell viability (assessed by measuring ATP levels with CellTiterGlo).
2. NCATS MIPE 4.0 library of approved and investigational drugs were added using the Kalypsis pin tool. Wells treated with DMSO only for 100% viability and media only cells for 0% viability were used as controls.
3. The assay plates were covered and incubated for 48 hours in a 37C, 5% CO2 incubator with controlled humidity.
4. After 48 hours, CellTilter-GloTM luminescent substrate mix (Promega) reagent was added to the assay plate and plates we incubated for 5 min at room temperature.
5. Signal was measured as median relative luminescence units on a ViewLux (PerkinElmer) multiplate reader.
[1] Heske CM, Davis MI, Baumgart JT, Wilson K, Gormally MV, Chen L, Zhang X, Ceribelli M, Duveau DY, Guha R, Ferrer M, Arnaldez FI, Ji J, Tran HL, Zhang Y, Mendoza A, Helman LJ, Thomas CJ. Matrix Screen Identifies Synergistic Combination of PARP Inhibitors and Nicotinamide Phosphoribosyltransferase (NAMPT) Inhibitors in Ewing Sarcoma. Clin Cancer Res. 2017 Dec 1;23(23):7301-7311. doi: 10.1158/1078-0432.CCR-17-1121. Epub 2017 Sep 12. PMID: 28899971; PMCID: PMC6636827.
For `CC[C@H]1OC(=O)[C@H](C)[C@@H](O[C@H]2C[C@@](C)(OC)[C@@H](O)[C@H](C)O2)[C@H](C)[C@@H](O[C@@H]2O[C@H](C)C[C@H](N(C)C)[C@@H]2O)[C@](C)(OC)C[C@@H](C)C(=O)[C@H](C)[C@@H](O)[C@]1(C)O`, the “viability (% of DMSO)” value is 88.6%.
For `CO[C@@H]1[C@@H](O)[C@H](O)[C@@H](n2c3c(Cl)cccc3c3c4c(c5c6cccc(Cl)c6[nH]c5c32)C(=O)NC4=O)O[C@@H]1CO`, the Potency is 0.264 µM (active).
Regarding `COC(=O)C1C2CC3c4[nH]c5cc(OC)ccc5c4CCN3CC2CC(OC(=O)c2cc(OC)c(OC)c(OC)c2)C1OC` (stereo not given), the Potency is 20.9 µM (active).
For the compound `O=C(O)C(=O)Nc1cccc(C2=NN=N[N]2)c1`, the “viability (% of DMSO)” value is 91.2%.
`CC(O)(C#Cc1ccc2c(c1)N(c1nc(N)ncc1Cl)CC2)c1nccs1` (stereo not given): the Potency was 5.26 µM (active).
Consider `CC(C=CC=C(C)C=CC1=C(C)CCCC1(C)C)=CC=CC=C(C)C=CC=C(C)C=CC1=C(C)CCCC1(C)C`, for which the “viability (% of DMSO)” value was 76.1%.
For the compound `C=CC(=O)Nc1cccc(Nc2nc(NC3CCC(N(C)C)CC3)nc3c2ncn3C(C)C)c1` (stereo not given), the Potency is 0.0132 µM (active).
On to `CCC[C@H]1C[C@H](C(=O)N[C@@H]([C@@H]2O[C@@H](SC)[C@@H](O)[C@@H](O)[C@@H]2O)[C@H](C)Cl)N(C)C1`, for which the “viability (% of DMSO)” value was 105%.
With `O=c1[nH]c(=O)n([C@H]2C[C@@H](O)[C@@H](CO)O2)cc1C=CBr`, the “viability (% of DMSO)” value was 95.5%.
`C=CC(=O)N1CCc2ccc(-n3c(=O)ccc4cnc5ccc(-c6cnn(C)c6)cc5c43)cc21`: the Potency is 0.833 µM (active).
In the case of `O=C1CSC(=O)N1C(CCc1ccncc1)COc1ccc(-c2cccc([N+](=O)[O-])c2)cc1` (stereo not given), the “viability (% of DMSO)” value is 111%.
With `COc1cc2c(Nc3ccc(Cl)c(Cl)c3F)ncnc2cc1OCC1C[C@@H]2CN(C)C[C@H]2C1`, the Potency is 18.7 µM (active).
Still for that read-out and setting: the figure for `CC(C)(N)c1ccc(-c2nc3ccccc3nc2-c2ccccc2)cc1` is 18.7 µM (active).
Take `CN1[C@H]2CC(OC(=O)[C@@H](CO)c3ccccc3)C[C@H]1[C@H]1O[C@H]12` (stereo not given in full): the “viability (% of DMSO)” value was 109% [at 23.2 µM].
Consider `C[C@H]1COc2c(N3CCN(C)CC3)c(F)cc3c(=O)c(C(=O)O)cn1c23`, for which the “viability (% of DMSO)” value was 101%.
`C=CC(=O)Nc1cc(NC(=O)c2ccc(C)c(NC(=O)c3ccno3)c2)cc(C(F)(F)F)c1`: the Potency was 5.9 µM (active).
For `FC(F)(F)c1ccc(Nc2nc3ccc(Oc4ccnc(-c5ncc(C(F)(F)F)[nH]5)c4)cc3[nH]2)cc1`, the Potency was 18.7 µM (active).
On to `Cc1coc2c1C(=O)C(=O)c1c-2ccc2c(C)cccc12`, for which the “viability (% of DMSO)” value is 111%.
On the same count and under the same terms, next, `CCCCCCCCCCCC(CC1OC(=O)C1CCCCCC)OC(=O)C(CC(C)C)NC=O` (stereo not given): 105%.
As for `CC(C)[C@H](CO)Nc1nc(Nc2cccc(Cl)c2)c2ncn(C(C)C)c2n1`, the “viability (% of DMSO)” value is 111%.
On to `Cc1cnn(C)c1C(=O)Nc1cc(Nc2ccc3c(C=Cc4ccccn4)n[nH]c3c2)ccc1F`, for which the Potency is 1.66 µM (active).
Still for that read-out and setting: the figure for `NC(=O)N1CCC(CC(=O)N2CCC([C@H]3c4ncc(Br)cc4CCc4cc(Cl)cc(Br)c43)CC2)CC1` is 18.7 µM (active).
On to `OCc1ccccc1O[C@@H]1O[C@H](CO)[C@H](O)[C@H](O)[C@H]1O`, for which the “viability (% of DMSO)” value is 112%.
With `CN(C)CC[C@H](c1ccc(Cl)cc1)c1ccccn1`, the “viability (% of DMSO)” value was 81.5%.
Consider `Cn1cnc(=N)c2[nH]cnc21`, for which the Potency was 0.132 µM (active).
The same measure, in the same setting: next, `CN(C)c1ccc2cc(C(=O)N[C@@H](CCCN=C(N)CCl)C(=O)NCc3ccccc3)ccc2c1`: 1.32 µM (active).
Take `CCN1CCN(C(=O)N[C@H](C(=O)N[C@@H]2C(=O)N3C(C(=O)O)=C(CSc4nnnn4C)CS[C@@H]23)c2ccc(O)cc2)C(=O)C1=O`: the “viability (% of DMSO)” value is 124% [at 15.3 µM].
Consider `CCCCCCCCc1ccc(CCC(N)(CO)CO)cc1`, for which the Potency is 6.62 µM (active).
For `COc1cc([C@@H]2c3cc4c(cc3[C@H](O)[C@H]3COC(=O)[C@@H]23)OCO4)cc(OC)c1OC`, the Potency was 0.0833 µM (active).
On to `CC(=O)N[C@@H]1[C@H](O[C@@H]2c3ccc(c(Cl)c3)Oc3cc4cc(c3O[C@H]3O[C@H](CO)[C@@H](O)[C@H](O)[C@H]3NC(=O)CCCCCCCC(C)C)Oc3ccc(cc3Cl)C[C@H]3NC(=O)[C@H](N)c5ccc(O)c(c5)Oc5cc(O)cc(c5)[C@H](NC3=O)C(=O)N[C@H]4C(=O)N[C@H]3C(=O)N[C@@H]2C(=O)N[C@@H](C(=O)O)c2cc(O)cc(O[C@H]4O[C@H](CO)[C@@H](O)[C@H](O)[C@H]4O)c2-c2cc3ccc2O)O[C@H](CO)[C@@H](O)[C@@H]1O`, for which the “viability (% of DMSO)” value is 97.8%.
Consider `COc1cc2ncnc(Nc3cccc(Br)c3)c2cc1OC`, for which the Potency was 14.8 µM (active).
As for `CN(C)CCN1C(=O)c2cccc3cc(N)cc(c23)C1=O`, the Potency was 18.7 µM (active).
For the compound `CC(=O)O[C@H]1C[C@@H]2CC[C@H]3[C@H]4C[C@H]([N+]5(C)CCCCC5)[C@@H](OC(C)=O)[C@@]4(C)CC[C@@H]3[C@@]2(C)C[C@H]1[N+]1(C)CCCCC1`, the “viability (% of DMSO)” value was 112%.
As for `C[C@H]1C[C@H]2[C@@H]3CCC4=CC(=O)C=C[C@]4(C)[C@@H]3C(=O)C[C@]2(C)[C@@]1(O)C(=O)CO`, the “viability (% of DMSO)” value is 74.4%.
Take `C=CCNc1c(O)cc2c(O)c1C[C@@H](C)C[C@H](OC)[C@@H](O)[C@@H](C)C=C(C)[C@H](OC(N)=O)[C@@H](OC)C=CC=C(C)C(=O)N2`: the Potency is 0.372 µM (active).
As to `O=C(Nc1ccc(Oc2ccnc3[nH]ccc23)c(F)c1)c1cccn(-c2ccc(F)cc2)c1=O`, the Potency was 2.64 µM (active).
As to `CCS(=O)(=O)Nc1ccc2[nH]c(O)c(C(=Nc3ccc(CN4CCCCC4)cc3)c3ccccc3)c2c1`, the Potency was 3.72 µM (active).
Consider `NC1=N[C@H]2[C@H](CS[C@H]2CCCCC(=O)O)N1`, for which the “viability (% of DMSO)” value was 105% [at 23.2 µM].
`Nc1ccc(C(=O)Nc2cccc(-c3nc(N4CCOCC4)c4oc5ncccc5c4n3)c2)cn1`: the Potency was 0.418 µM (active).
For `COc1ccc(C[C@@H](C)[C@@H](C)Cc2ccc(OC)c(OC)c2)cc1OC`, the Potency is 0.235 µM (active).

The values above are taken from PubChem BioAssay (NCATS).
